{"source": "ChEMBL document CHEMBL3988442", "about": "“University of Dundee, Small-Polar-MMV Screening Library” (2021)", "note": "The campaign covered roughly 48,000 compounds. About 13,000 (27%) showed an effect of 50% or more. This is one part of the list.", "data": [{"test_system": "Wolbachia pipientis", "assay": "Anti-Wolbachia Cell-Based Screen", "type": "functional", "parameters": "scale not given: in the data most compounds retested in dose-response had high values", "settings": "5 µM", "units": {"Percent Effect": "%"}, "values": [{"smiles": "O=C(O)C(F)(F)F.c1cnc(N2CCOCC3(C2)CN(c2nccs2)CCO3)nc1", "note": "(centres undefined)", "Percent Effect": -52.69}, {"smiles": "COCC(=O)Nc1ccccc1-c1ccc(=O)n(C)n1", "Percent Effect": 7.916}, {"smiles": "CNCc1nc(-c2ccc3c(c2)OCO3)c[nH]1.Cl.Cl", "Percent Effect": -0.9226}, {"smiles": "CN(C)c1cccc(C(=O)N2CCc3ccc(=O)[nH]c3CC2)c1", "Percent Effect": -3.419}, {"smiles": "COc1ccccc1OCCN1CCC(N2CCNC2=O)CC1", "Percent Effect": -7.605}, {"smiles": "CC(O)CN1CCN(C(=O)c2ccc(Cn3cccc3)cc2)CC1", "note": "(centres undefined)", "Percent Effect": 3.366}, {"smiles": "COCCN1CCn2cc(CNC(=O)C3CCC3)nc2C1", "Percent Effect": -2.168}, {"smiles": "Cc1nc(N(C)C)nc(NCCc2c[nH]cn2)c1C", "Percent Effect": 92.29}, {"smiles": "COc1ccc(F)cc1C(C)NC(=O)Nc1nncs1", "note": "(centres undefined)", "Percent Effect": 5.791}, {"smiles": "CC(C)(C)OC(=O)N1CCCc2ccc(NCc3cc[nH]c3)cc21", "Percent Effect": -2.534}, {"smiles": "COc1cc(S(=O)(=O)N2C[C@@H](C)[C@@](C)(O)C2)c(C)cc1C", "Percent Effect": -12.13}, {"smiles": "Cc1csc2ncc(-c3ccnc(N4CCC[C@@H]4CO)n3)c(=O)n12", "Percent Effect": 56.16}, {"smiles": "COCCC1(CO)CCCN(Cc2cc(C(F)(F)F)ccc2F)C1", "note": "(centres undefined)", "Percent Effect": 0.6502}, {"smiles": "CO[C@@H]1CCN(Cc2ccoc2)[C@H]1Cc1ccccc1.O=C(O)C(F)(F)F", "Percent Effect": 118.7}, {"smiles": "O=C1CN(c2ccc(CNC(=O)NCc3ccoc3)cc2)CCN1", "Percent Effect": 94.29}, {"smiles": "CN(C)c1ccc(CN(CCCn2ccnc2)Cc2c[nH]cn2)cc1.O=C(O)CC(O)(CC(=O)O)C(=O)O", "Percent Effect": -12.92}, {"smiles": "Cc1cn2c(n1)CCC(NC(=O)c1ccc(CS(C)(=O)=O)cc1)C2", "note": "(centres undefined)", "Percent Effect": 1.181}, {"smiles": "COc1ccccc1CNC(=O)C[S+]([O-])Cc1cc(C)on1", "note": "(centres undefined)", "Percent Effect": 100.1}, {"smiles": "Cc1cnn(CCNC(C)c2nnc(-c3ccccc3)o2)c1", "note": "(centres undefined)", "Percent Effect": -3.26}, {"smiles": "CCOc1ccnc(N2CCN(C(=O)CCc3ccsc3)CC2)n1", "Percent Effect": 8.96}, {"smiles": "CN1C[C@H](COCC2CC2)[C@H]2CCN(Cc3ccco3)CC[C@H]2C1=O", "Percent Effect": -20.01}, {"smiles": "N#Cc1cccc(CN2CC[C@@H]3CN(c4ncccn4)CCO[C@@H]3C2)c1.O=C(O)C(F)(F)F", "Percent Effect": 115.7}, {"smiles": "Cc1cccc2c1nc1n2[C@@H](CNC2CCCCC2)COC1", "Percent Effect": -2.586}, {"smiles": "Cc1ccc(N2CCCC3(COCCN(c4ncccn4)C3)C2)nn1.O=C(O)C(F)(F)F", "note": "(centres undefined)", "Percent Effect": 82.98}, {"smiles": "CO[C@H]1CCN(Cc2c(C)noc2C)[C@@H]2CN(Cc3cccnc3)C[C@H]12.O=C(O)C(F)(F)F.O=C(O)C(F)(F)F.O=C(O)C(F)(F)F", "Percent Effect": 114.1}, {"smiles": "COc1ccc(CNC(=O)NCC(O)(c2cccs2)C2CC2)cc1", "note": "(centres undefined)", "Percent Effect": 11.16}, {"smiles": "FC(F)(F)c1n[nH]c2c1CN(Cc1cn3ccccc3n1)CC2", "Percent Effect": 10.05}, {"smiles": "Cc1cccc(-n2nc(CC(C)C)nc2CCCC(N)=O)c1", "Percent Effect": 10.56}, {"smiles": "CC(CNC(=O)NCc1ccsc1)CC1(C)OCCO1", "note": "(centres undefined)", "Percent Effect": -12.21}, {"smiles": "Cc1ccc(N2CCN(c3ccccc3C)CC2C)nn1", "note": "(centres undefined)", "Percent Effect": -2.059}, {"smiles": "CNC(=O)C1(c2cnccn2)CCCN1C(=O)c1ccccn1", "note": "(centres undefined)", "Percent Effect": 81.35}, {"smiles": "CNc1cc2c(nn1)CCN(C(=O)c1coc(Br)c1)C2", "Percent Effect": 117.2}, {"smiles": "COc1cccc(CNC(=O)Nc2ccc3[nH]nnc3c2)c1OC", "Percent Effect": -10.07}, {"smiles": "CC(O)CN1CCc2[nH]nc(C(c3ccccc3)c3ccccc3)c2C1", "note": "(centres undefined)", "Percent Effect": 0.8234}, {"smiles": "Cc1cc(C(=O)N2CCNC(=O)C2)c(C)n1Cc1ccccn1", "Percent Effect": -1.908}, {"smiles": "CSCC(C)(O)CNC(=O)c1ccc(Br)cc1F", "note": "(centres undefined)", "Percent Effect": 2.874}, {"smiles": "O=C(Nc1ccc(F)cc1)NC1(CCO)CCOCC1", "Percent Effect": -10.62}, {"smiles": "CCN1CC(C(=O)N2CCc3cc(C(=O)N(C)C)n(C)c3C2)CCC1=O", "note": "(centres undefined)", "Percent Effect": 22.54}, {"smiles": "CCc1cc(N[C@@H]2C[C@H]3CC[C@@H]2C3)n2nccc2n1", "Percent Effect": 3.761}, {"smiles": "CS(=O)(=O)N[C@H]1CN(C(=O)CCc2ccc(=O)[nH]n2)C[C@@H]1C1CC1", "Percent Effect": -10.51}, {"smiles": "Cc1cc(CN2CCCC2)cc(Oc2ccc3c(c2)CC(CN)O3)c1", "note": "(centres undefined)", "Percent Effect": 4.792}, {"smiles": "CC(=O)N1CCC(c2nccnc2-c2ccc(F)c(F)c2)CC1", "Percent Effect": 101.1}, {"smiles": "CNS(=O)(=O)c1cc(C(=O)NC2COc3ccccc3C2)ccc1OC", "note": "(centres undefined)", "Percent Effect": -1.094}, {"smiles": "Cc1cc(C)c(CNC(=O)NCC2CCCO2)c(=O)[nH]1", "note": "(centres undefined)", "Percent Effect": -10.27}, {"smiles": "COCCN1CCC(CN(C)c2nc3c(s2)c(C)nn3C)C1", "note": "(centres undefined)", "Percent Effect": -0.8373}, {"smiles": "CCOc1ccc2c(c1)C=C(C(=O)NC(C)Cn1cccn1)CO2", "note": "(centres undefined)", "Percent Effect": 15.57}, {"smiles": "CC(C)N(CCNC(=O)N1CCCC(N(C)C)C1)C1CC1", "note": "(centres undefined)", "Percent Effect": 3.264}, {"smiles": "CCS(=O)(=O)N1Cc2nccn2CC(COc2cccnc2)C1", "note": "(centres undefined)", "Percent Effect": -25.66}, {"smiles": "O=C1CCC[C@]2(CN(S(=O)(=O)C3CCCCC3)C[C@H]2c2cccnc2)N1", "Percent Effect": 155.7}, {"smiles": "CCn1cnnc1CCNC(=O)C1COc2ccc(OC)cc2C1", "note": "(centres undefined)", "Percent Effect": 0.6591}, {"smiles": "CN1[C@H](Cn2cncn2)C[C@@H]2CN(Cc3ccsc3)CC[C@@H]21.O=C(O)C(F)(F)F.O=C(O)C(F)(F)F", "Percent Effect": -21.59}, {"smiles": "CCOc1ccccc1NC(=O)Nc1cc(N2CCCC2)ncn1", "Percent Effect": -20.57}, {"smiles": "O=C(c1cc(COc2ccc3c(c2)OCO3)[nH]n1)N1CCSCC1", "Percent Effect": 4.191}, {"smiles": "CN(C)C(=O)c1noc2c1CN(C(=O)CCCN1CCCCC1)CC2", "Percent Effect": -13.23}, {"smiles": "c1cn(CCNc2nc(NC3CC3)nc3c2CCNCC3)nn1", "Percent Effect": -2.29}, {"smiles": "Cc1cnn(C2CN(Cc3nc(-c4ccccn4)no3)C2)c1", "Percent Effect": 99.99}, {"smiles": "CCOCC1CN(Cc2cc(C)on2)Cc2cn(C)nc21", "note": "(centres undefined)", "Percent Effect": -1.224}, {"smiles": "CC(NC1(CNC(=O)OC(C)(C)C)CCOCC1)c1ccccc1", "note": "(centres undefined)", "Percent Effect": 3.949}, {"smiles": "CC(=O)NCC(=O)N1CCn2cc(CN3CCN(C)CC3)nc2C1.O=C(O)C(F)(F)F.O=C(O)C(F)(F)F", "Percent Effect": -9.16}, {"smiles": "Cc1nn(C)c(C)c1NC(=O)CN1CCc2c(nc(C3CC3)n2C)C1", "Percent Effect": -19.95}, {"smiles": "CN1CCC(NC(=O)NCCNc2ccccn2)CC1", "Percent Effect": 10.59}, {"smiles": "Cc1cnccc1CN1C[C@@H](O)[C@H](Oc2cccc(F)c2)C1", "Percent Effect": -1.659}, {"smiles": "CC(C)COC[C@@H]1CC[C@H]2[C@H](CCN2C(=O)c2ccncc2F)O1.O=C(O)C(F)(F)F", "Percent Effect": 105.1}, {"smiles": "CNc1cc(-c2nc(CCN3CCCC3=O)no2)ccn1", "Percent Effect": 8.6}]}]}
